This is an account of results in PubChem BioAssay AID2642 (Johns Hopkins Ion Channel Center, 2010).

The structures appear in SMILES notation. Out of some 310,000 compounds screened, about 3,900 (1.3%) were called active.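 Rule for the calls: active = compounds whose thallium flux B-score, printed positive for inhibition, exceeds three library SD while starting fluorescence stays within three; inactive = the rest.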 Only a selection was taken, and actives are over-represented in it overall.

In this assay the target is Potassium voltage-gated channel subfamily KQT member 1 (Homo sapiens) (UniProt P51787). Put plainly: inhibitors of human KCNQ1 channel, primary screen, cell-based, thallium flux, high-throughput (AID 2642).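 Note: channel opened by potassium depolarization with thallium stimulus after 20 min compound exposure.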 To be noted: CHO-K1 KCNQ1, FluxOR thallium flux fluorescence, at 10 µM; hits give high values.
Chain of Potassium voltage-gated channel subfamily KQT member 1 (Homo sapiens) (P51787 whole entry, looked up): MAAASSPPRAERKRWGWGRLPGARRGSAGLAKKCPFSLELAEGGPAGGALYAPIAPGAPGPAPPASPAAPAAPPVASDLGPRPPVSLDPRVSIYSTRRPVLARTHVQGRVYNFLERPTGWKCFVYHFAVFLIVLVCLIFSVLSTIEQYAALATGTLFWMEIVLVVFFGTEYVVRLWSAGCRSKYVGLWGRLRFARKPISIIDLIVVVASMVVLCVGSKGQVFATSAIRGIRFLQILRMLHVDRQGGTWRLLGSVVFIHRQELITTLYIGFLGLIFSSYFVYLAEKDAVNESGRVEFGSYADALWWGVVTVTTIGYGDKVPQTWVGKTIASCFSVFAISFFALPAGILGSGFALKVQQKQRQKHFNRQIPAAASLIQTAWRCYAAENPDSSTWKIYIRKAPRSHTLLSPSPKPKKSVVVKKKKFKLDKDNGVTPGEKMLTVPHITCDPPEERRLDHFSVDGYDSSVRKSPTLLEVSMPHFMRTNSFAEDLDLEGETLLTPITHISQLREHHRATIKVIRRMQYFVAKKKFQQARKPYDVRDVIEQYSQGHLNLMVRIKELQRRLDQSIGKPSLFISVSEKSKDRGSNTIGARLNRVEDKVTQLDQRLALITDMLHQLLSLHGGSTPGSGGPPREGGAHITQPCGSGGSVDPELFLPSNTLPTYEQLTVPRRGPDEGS
Regarding `Cc1ccc(-n2ncc3c2CCCC3NC(=O)c2cnccn2)cc1C` (stereo not given), the B-score entry was “inactive”.
The result for `CCOC(=O)c1sc(=S)n2c1[nH]c(=O)c1ccc(C(=O)OC)cc12` reads “inactive”.
`CCOC(=O)c1ccc(NC(=O)CSc2nnc(COc3ccccc3OC)n2C)cc1`: the B-score result is “inactive”.
The result for `O=c1c(-c2ccccc2)coc2c(CN3CCOCC3)c(O)ccc12` reads “inactive”; that for `N#CC1=C(SCc2ccccc2)NC(=O)C(C#N)C12CCCC2` (stereo not given), “inactive”; that for `Cc1cccc(N2CCN(C(c3ccc(N(C)C)cc3)c3nnnn3C(C)(C)C)CC2)c1C` (stereo not given), “inactive”.
With `CC1Cc2ccccc2N1S(=O)(=O)c1ccc(Cl)nc1` (stereo not given), the B-score entry was “inactive”.
On to `COc1ccc(NC(=O)CSc2nncc(=O)n2N)cc1OC`, for which the B-score entry was “inactive”.
With `CCCCc1ccc(NC(=O)NCc2cccnc2)cc1` the entry was “inactive”.
On to `COc1ccccc1N1CCN(C(=O)c2cn(-c3ccccc3)nc2-c2cccnc2)CC1`, for which the B-score result was “inactive”.
On to `CC(=O)N/N=C/c1cc2c(cc1[N+](=O)[O-])OCO2`, for which the B-score result is “inactive”.
The result for `CCOC(=O)c1ccc(NC(=O)CCn2c(=O)oc3ccccc32)cc1` reads “inactive”.
As for `COc1ccc(CCNC(=O)c2ccccc2OCc2ccccc2)cc1`, the B-score result is “inactive”.
Consider `CCN(CC)CC(=O)Nc1sc2c(c1C(=O)c1ccccc1C)CCC2`, for which the B-score was 8 (active).
Consider `N#C/C(=C\c1ccc(N2CCOCC2)o1)C(=O)N1CCOCC1`, for which the B-score is 7 (active).
With `CC(=O)Nc1ccc(S(=O)(=O)Nc2ccc(-c3ccc4nnc(C)n4n3)cc2)cc1` the entry was “inactive”; with `COc1ccc(NC(=O)C2=CC(c3ccc(OC)c(OC)c3)=NS(=O)(=O)N2C)cc1`, “inactive”; with `O=C(c1cc(COc2ccc(F)c(F)c2)on1)N1CCOCC1`, “inactive”.
For `CCN(C(=O)COc1ccc(C(=O)c2ccccc2)cc1)c1ccccc1`, the B-score result is “inactive”.
Take `Oc1c(Br)cccc1/C=N/Nc1c(F)c(F)c(F)c(F)c1F`: the B-score is 7 (active).
Regarding `S=C(NCCCc1ccccc1)Nc1ccc(Br)cc1`, the B-score is 7 (active).
With `Cc1csc(NC(=S)Nc2cccc(Cl)c2)n1` the entry was “inactive”; with `COCCN(C(=S)Nc1cccc(Cl)c1C)C(C)c1ccco1` (stereo not given), “inactive”; with `CC1CCc2c(c3ccccc3[nH]c2=O)O1` (stereo not given), “inactive”.
`COc1ccc(NC(=O)c2oc3ccc(S(=O)(=O)N4CCOCC4)cc3c2C)cc1`: the B-score entry is “inactive”.
In the case of `Cc1cccc(NC(=O)CSCC(=O)Nc2nnc(C3CC3)s2)c1`, the B-score result was “inactive”.
In the case of `COC(=O)CN1C(=O)[C@H]2[C@@H](/C=C/c3ccccc3)N3C(=O)CN(Cc4ccccc4)C(=O)[C@@]3(Cc3ccccc3)[C@H]2C1=O`, the B-score result is “inactive”.
In the case of `CC(=O)C(C)n1cnc2scc(-c3ccc(C)cc3)c2c1=O` (stereo not given), the B-score entry was “inactive”.
Turning to `CCCCOc1ccc(C(=O)NN2CCN(C)CC2)cc1`, the B-score result was “inactive”.
In the case of `COc1ccccc1C(=O)NCCC(=O)NC(C)CCc1ccccc1` (stereo not given), the B-score result is “inactive”.
The result for `Cc1ccc(NC(=S)Nc2ccc(F)cc2)cc1` reads “inactive”; that for `CCSc1nsc(NC(=O)Nc2cccc(C(C)=O)c2)n1`, 10 (active); that for `COC(=O)c1ccc(/C=C2/C(=O)Oc3ccccc32)cc1`, “inactive”.
In the case of `O=C(N/N=C/c1c[nH]c2ccccc12)c1ccccc1O`, the B-score entry is “inactive”.
For `O=C(Nc1ccc(Cl)cc1)Nc1ccc(Oc2cccnc2)nc1`, the B-score is 8 (active).
As for `CCOC(=O)c1cc2sccc2n1Cc1ccc(C#N)cc1`, the B-score entry is “inactive”.
For the compound `O=C(CS(=O)(=O)c1cn(Cc2ccc(Cl)cc2)c2ccccc12)N1CCOCC1`, the B-score result is “inactive”.
`CON(C)S(=O)(=O)c1ccc2c(c1)NC(=O)C1CCCN21` (stereo not given): the B-score result is “inactive”.
Turning to `CCOc1ccc(C(=O)NCC(=O)N2CCCCCCC2)cc1OCC`, the B-score entry is “inactive”.
The result for `Cc1nc(Nc2ccc3c(c2)OCCO3)c2nnn(Cc3ccccc3Cl)c2n1` reads 7 (active); that for `CCOC(=O)c1cnc2c(c(C)nn2CC)c1Cl`, “inactive”; that for `O=C(O)CCC(=O)NCc1ccc2[nH]c3c(c2c1)CCCC3`, “inactive”.
With `CCOC(=O)C1=C(C)Nc2sc(C(=O)c3ccc(Br)cc3)c(N)c2C1c1ccc(C(=O)OC)cc1` (stereo not given), the B-score was 8 (active).
For the compound `Cc1nnc(SC(C(=O)Nc2cc(Cl)cc(Cl)c2)c2ccccc2)[nH]c1=O` (stereo not given), the B-score is 8 (active).
With `COc1ccc(CC(=O)OC(C)C(=O)Nc2ccc(S(N)(=O)=O)cc2)cc1` (stereo not given), the B-score entry was “inactive”.
For `CCn1c(SCC(=O)Nc2ccc(OC)c(OC)c2)nnc1-c1c[nH]c2ccccc12`, the B-score result was “inactive”.
On to `CSc1nccc(NC(=O)c2ccc(C(C)(C)C)cc2)n1`, for which the B-score is 7 (active).
With `O=C(O)c1cnn2c(C(F)(F)F)cc(-c3ccccc3)nc12` the entry was “inactive”; with `C=CCC1(CC=C)CCCN1C(=O)CC1C(=O)NCCN1Cc1ccccc1OC` (stereo not given), “inactive”.
With `COc1ccc(CNc2ccc3c(c2)CCC3)cc1OC` the entry was “inactive”.
With `CCC(CC)C(=O)N1CCN(c2cccc(C)c2C)CC1`, the B-score result is “inactive”.
With `Cc1ccc(C(=O)NCC(=O)NCc2cc(=O)n(C)c(=O)n2C)cc1` the entry was “inactive”.
Turning to `O=[N+]([O-])c1cccc(Nc2c3ccccc3nc3ccccc23)c1`, the B-score is 8 (active).
For the compound `CC(C(=O)Nc1ccc(O)c(C(=O)O)c1)N1C(=O)/C(=C/c2cccs2)SC1=S` (stereo not given), the B-score entry was “inactive”.
Turning to `Cc1ccc(C(=O)NCCN2CCOCC2)cc1C`, the B-score entry was “inactive”.
Turning to `Cc1nc2c(C(=O)NCc3cccs3)cnn2c(C)c1Cc1ccc(F)cc1`, the B-score entry was “inactive”.
Regarding `CC(C)OCCCNC(=O)c1cc(Sc2ccc(F)cc2)nc2ccccc12`, the B-score entry was “inactive”.
With `CCN1/C(=C\c2ccc3ccccc3[n+]2CC)Sc2cc(C)ccc21` the figure was 15 (active); with `CC(NC(=O)COC(=O)C1CCN(S(=O)(=O)c2ccccc2C(F)(F)F)CC1)c1ccccc1` (stereo not given), “inactive”; with `CCOc1ccc(NC(=O)COc2ccc(C(=O)N3CCC(C(N)=O)CC3)cc2OC)cc1`, “inactive”.
With `COc1ccc(S(=O)(=O)N2CCCCCC2)cc1C(=O)OCC(=O)Nc1cc(C)on1` the entry was “inactive”; with `CN1CCc2ccccc2C1Cc1ccccc1NC(=O)c1sc2ccccc2c1Cl` (stereo not given), “inactive”; with `O=C(NNC(=O)c1csc(-c2cccnc2)n1)Nc1ccc(Cl)cc1`, “inactive”.
For `Cc1cc(C)c(NC(=S)N2CCCC2C(=O)O)c(C)c1` (stereo not given), the B-score entry was “inactive”.
For `CCCCS(=O)c1snnc1C` (stereo not given), the B-score entry is “inactive”.
